Our source for the Potency values is PubChem BioAssay (NCATS).

Records with an inconclusive call do not appear. Entries that show only a call come without a potency. Calls of active or inactive are those of the source. Calls come from the whole dose curve; as a rule, active = well fitted inhibition curve with a large enough effect; inconclusive = small, poorly fitted or top-dose-only effect; inactive = flat fitted curve, though single readings scatter.

Sequence of Calcium and integrin-binding protein 1 (Homo sapiens) (Q99828 whole entry, looked up): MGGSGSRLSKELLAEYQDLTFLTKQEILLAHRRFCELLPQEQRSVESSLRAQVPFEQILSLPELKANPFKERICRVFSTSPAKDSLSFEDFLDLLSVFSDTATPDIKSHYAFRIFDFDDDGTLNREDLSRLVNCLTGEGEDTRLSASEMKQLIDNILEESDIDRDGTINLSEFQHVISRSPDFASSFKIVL

The target of the experiment is Calcium and integrin-binding protein 1 (Homo sapiens) (UniProt Q99828). In words: Primary qHTS for Identification of Calcium Integrin Binding Protein 1 (CIB1) Competitor (AID 1508620).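 Note: GST tagged CIB1 binding a fluorescein labelled alphaIIb integrin peptide tracer; top concentration of the series differs between compounds.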 The note with it: CIB1-GST / FITC-alphaIIb peptide fluorescence polarization; series mostly up to 114 µM. An outline of the steps:
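CIB1-GST (1 uM final) and compound incubated 15 min at room temperature before adding FITC-alphaIIb peptide tracer (100 nM final). Competition for binding read by fluorescence polarization (ex 480, em 540) after another 15 min at room temperature.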
In general terms: Quantitative high-throughput screening tests each substance at several concentrations.
As for `Cc1cc(C)n2ncc(C(=O)Nc3ccc4c(c3)OCO4)c2n1`, the Potency result is “inactive”. As to `C/C(=C\c1ccc2c(c1)OCCO2)C1Nc2cccc3cccc(c23)N1`, the Potency result is “inactive”.

With `COc1cc(OC)cc(-c2csc(N3CCC(C(N)=O)CC3)n2)c1`, the Potency result is “inactive”. With `N#Cc1ccccc1OC1=NS(=O)(=O)c2ccccc21` the entry was “inactive”; with `CC(=O)N1CCCc2cc(S(=O)(=O)Nc3ccc(C)c(C)c3)ccc21`, “inactive”; with `Cc1ccc(NS(=O)(=O)c2ccc3c(c2)n(C)c(=O)n3C)cc1C`, “inactive”. With `N#Cc1nc(NCCCO)nc(Nc2ccccc2)n1`, the Potency result was “inactive”.

As for `COC(=O)c1c(-c2ccccc2)no[n+]1[O-]`, the Potency entry is “inactive”. On to `c1cncc(-c2ccc3ncnc(NCc4ccc5c(c4)OCO5)c3c2)c1`, for which the Potency entry was “inactive”. For `Cc1ccc2nc3sc(C(=O)NCCc4cccnc4)cc3cc2c1`, the Potency entry was “inactive”. `Cc1cc(N[S+](=O)([O-])c2ccc(NC(=O)Cc3ccc(F)c(C(F)(F)F)c3)cc2)no1`: the Potency entry is “inactive”. Take `Cc1ccc2nc3sc(C(=O)N4CCCCC4)cc3cc2c1`: the Potency result is “inactive”. As to `O=S(=O)(NCC1CCC(NS(=O)(=O)c2c(F)cccc2F)CC1)c1ccc2c(c1)OCCO2` (stereo not given), the Potency entry is “inactive”. On to `Cc1ccc(OCCn2c(CCNC(=O)c3ccccc3C(F)(F)F)nc3ccccc32)cc1`, for which the Potency entry is “inactive”. `COc1cc(F)c(S(=O)(=O)N2CCCN(S(=O)(=O)c3cccc(N)c3)CC2)c(F)c1`: the Potency result is “inactive”. As for `Cc1ccnc(NC(=S)N2CCN(c3cc(C(F)(F)F)cc(C(F)(F)F)c3)CC2)c1`, the Potency result was “inactive”. Turning to `COc1ccc2cc3cc(C(=O)Nc4ccc(F)cc4)sc3nc2c1`, the Potency entry is “inactive”.

Take `CC(=O)Nc1sc2c(c1-c1cc3ccccc3[nH]1)CCNC2`: the Potency result was “inactive”.

In the case of `N#Cc1c(-c2ccc(OCCOCCOCCN)cc2)no[n+]1[O-]`, the Potency entry is “inactive”. With `Cc1c(C(=O)N(C)CC2CCCO2)[nH]c2c1C(=O)CC(c1ccco1)C2` (stereo not given) the entry was “inactive”; with `COc1cccc(-c2nnc3n2N=C(c2ccc(OC)cc2OC)CS3)c1`, “inactive”. With `N=c1c2c(ccn1Cc1ccccc1)Oc1ccc3ccccc3c1C2c1ccccc1` (stereo not given), the Potency result was “inactive”. On to `Cc1ccc(-c2ccc(=O)n(CC(=O)NCCc3ccc(O)cc3)n2)cc1`, for which the Potency result is “inactive”. With `Cc1ccc(NS(=O)(=O)c2ccc3c(c2)CCC(=O)N3)cc1F` the entry was “inactive”; with `O=C(NCc1nnc(-c2cc3ccccc3[nH]2)o1)c1ccccc1`, “inactive”. On to `CCOC(=O)c1cccc(NS(=O)(=O)c2ccc(NC(=O)Cc3ccc(Cl)c(Cl)c3)cc2)c1`, for which the Potency result was “inactive”.

Regarding `CC(=O)Nc1sc2c(c1-c1ccc3[nH]ccc3c1)CCNC2`, the Potency result was “inactive”.

For the compound `CC(=O)Nc1sc2c(c1-c1nc3ccccc3s1)CCN(C(C)=O)C2`, the Potency entry was “inactive”. Take `CC(C)(Nc1nc(-c2ccccc2C(F)(F)F)nc2ccccc12)c1ccc(-c2cccc(C(F)(F)F)c2)cc1`: the Potency entry is “inactive”. As to `Cc1ccc(OCCn2c(CCNC(=O)Cc3cc(F)ccc3F)nc3ccccc32)cc1`, the Potency result is “inactive”. As to `CCOC(=O)c1ccc(-n2cnc3cc(C(=O)N4CCCCC4)ccc32)cc1`, the Potency result was “inactive”. `N#Cc1c(-c2ccc(O)cc2)no[n+]1[O-]`: the Potency entry is “inactive”. For the compound `O=C1CCCC2=C1C(c1[nH]ncc1Cl)NC(=NCc1ccccn1)N2` (stereo not given), the Potency entry was “inactive”.

Regarding `O=C1CCCC2=C1C(c1ccncc1Cl)N=C(Nc1nc3ccccc3o1)N2` (stereo not given), the Potency result was “inactive”.

For the compound `O=C(Nc1cncc(-c2cccnc2)c1)c1cccs1`, the Potency entry is “inactive”. With `O=C1Cc2cc(S(=O)(=O)N3CCN(c4cccc(C(F)(F)F)c4)CC3)ccc2N1` the entry was “inactive”.

In the case of `Cc1nc(CNc2ncnc3ccc(-c4oc(-c5ccccc5)nc4C)cc23)cs1`, the Potency entry is “inactive”.

`CCc1ccc(NC(=O)c2[nH]c(C)c(C(C)=O)c2C)cc1S(=O)(=O)Nc1ccc(C#N)cc1`: the Potency result is “inactive”. `NC(=O)C1CCN(c2nc(-c3ccc([N+](=O)[O-])cc3)cs2)CC1`: the Potency entry was “inactive”.

Take `CC(C)(C)OC(=O)NC1CCN(c2nc(-c3ccc(Br)cc3)cs2)CC1`: the Potency result was “inactive”.
